Data on seven molecules can be found in PubChem BioAssay (NCI).

Compounds without any hit were thinned out: in the full panel of roughly 83,000, 20% have a hit.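 Plates (96-well) were seeded with cells, treated with compound at one concentration, and incubated for 48 hours before percent growth was determined.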 Values without a mark were called inactive. Calls of active or inactive are those of the source. Rule for the calls: active = growth percent below 10; inactive = the rest.

Test systems include NCI-H23 lung; NCI-H226 lung; NCI-H322M lung; HOP-62 NSCLC; NCI-H460 lung; HOP-92 NSCLC; NCI-H522 lung; A549/ATCC NSCLC; 786-0 renal; COLO 205 colon; DU-145 prostate; K-562 leukemia; MALME-3M melanoma; MDA-MB-231 breast; RXF 393 renal; SF-268 CNS; SF-295 CNS; SF-539 CNS; UACC-257 melanoma; M14 melanoma.
Holding throughout (test): NCI-60 one-dose screen, 48 h (100 = growth as untreated, 0 = no growth, -100 = all killed)
Common to all, as to details: 10 µM unless noted

With `Cc1ccc(C)n1/C=C/n1c(C)ccc1C`, the growth in the test with NCI-H23 lung was 94.7%; with NCI-H226 lung, 99%; in the test with NCI-H322M lung, 103%; with HOP-62 NSCLC it was 114%; in the test with NCI-H460 lung, 110%; with HOP-92 NSCLC it was 75%. Further, the growth in the test on NCI-H522 lung is 83.8%; in the test with A549/ATCC NSCLC it was 95.5%; with 786-0 renal, 107%; in the test with COLO 205 colon, 96.9%; with DU-145 prostate, 113%; in the test on K-562 leukemia, 117%. Besides, the growth in the test with MALME-3M melanoma is 117%; in the test on MDA-MB-231 breast, 99.2%; with RXF 393 renal, 102%; in the test with SF-268 CNS it was 143%; with SF-295 CNS, 76.9%; with SF-539 CNS, 100%. Also, the figures for the growth with UACC-257 melanoma and in the test on M14 melanoma were 119% and 110%, respectively.

Turning to `COc1cc(Nc2c3ccc(Cl)cc3nc3ccc(OC)cc23)c2ncccc2c1`, the growth was 50% in the test with NCI-H23 lung; 62.1% in the test on NCI-H226 lung; 47.9% in the test on NCI-H322M lung; 50.1% with HOP-62 NSCLC; 21% with NCI-H460 lung; -0.879% (active) in the test with HOP-92 NSCLC. Besides, the growth in the test with NCI-H522 lung is 49.7%; with A549/ATCC NSCLC it was 34.3%; in the test on 786-0 renal, 60.4%; in the test with COLO 205 colon it was 59.6%; in the test on DU-145 prostate it was 39.4%; with K-562 leukemia it was 53.2%. Besides, the growth in the test with MALME-3M melanoma was 32.1%; in the test on MDA-MB-231 breast, 34%; with RXF 393 renal, 45.5%; in the test with SF-268 CNS, 43.3%; in the test with SF-295 CNS it was 46.2%; in the test on SF-539 CNS, 45%. The growth in the test with UACC-257 melanoma is 59.6%; with M14 melanoma, 49.5%.

For `COc1ccc(/C(C)=C(\c2ccc(Cl)cc2)c2ccc(OCCN3CCCC3)cc2)cc1`, the growth in the test with NCI-H23 lung was 58.8%; with NCI-H226 lung, 85%; in the test with NCI-H322M lung, 49.6%; in the test with HOP-62 NSCLC it was 59.2%; with NCI-H460 lung, 2.86% (active); with HOP-92 NSCLC, 56.4%. Moreover, the growth in the test with NCI-H522 lung was 69.9%; in the test on A549/ATCC NSCLC it was 25.5%; in the test with 786-0 renal, -31.6% (active); in the test on COLO 205 colon it was -29.9% (active); in the test with DU-145 prostate it was 62.6%; in the test on K-562 leukemia, -1.6% (active). The growth in the test on MALME-3M melanoma is 4.84% (active); in the test with MDA-MB-231 breast, 25.5%; with RXF 393 renal, 32.6%; in the test on SF-268 CNS, 51.8%; in the test with SF-295 CNS it was -7.32% (active); in the test on SF-539 CNS it was 45.9%. Moreover, the results for the growth in the test with UACC-257 melanoma and in the test on M14 melanoma were -26.8% (active) and -13.7% (active), respectively.

On to `CC(=O)N/C(=C1/OC(C(O)C(O)C(O)CO)CN1C)[P+](c1ccccc1)(c1ccccc1)c1ccccc1` (stereo not given), for which the growth in the test with NCI-H23 lung was 106%; with NCI-H226 lung it was 97.6%; in the test with NCI-H322M lung it was 95.1%; with HOP-62 NSCLC, 91.4%; with NCI-H460 lung, 108%; in the test with HOP-92 NSCLC, 101%. The growth was 93.5% in the test on NCI-H522 lung; 102% in the test on A549/ATCC NSCLC; 102% in the test with 786-0 renal; 107% with COLO 205 colon; 105% in the test with DU-145 prostate; 97.6% in the test on K-562 leukemia. In addition, the growth with MALME-3M melanoma was 90.5%; in the test with MDA-MB-231 breast, 103%; with RXF 393 renal it was 97%; in the test with SF-268 CNS, 102%; with SF-295 CNS it was 100%; in the test with SF-539 CNS it was 97.6%. For the same molecule, the growth was 104% in the test on UACC-257 melanoma and 99.7% with M14 melanoma.

On to `CCOC(=O)c1c(NC(=O)c2ccc(OC)cc2)sc2c(CN(C)C)c(O)ccc12`, for which the growth is 90.6% in the test on NCI-H23 lung; 101% in the test on NCI-H226 lung; 89.6% in the test with NCI-H322M lung; 85% in the test with HOP-62 NSCLC; 60% in the test on NCI-H460 lung; 25.3% in the test on HOP-92 NSCLC. The growth in the test on NCI-H522 lung was 75.1%; in the test with A549/ATCC NSCLC, 74%; in the test on 786-0 renal, 63.4%; with COLO 205 colon, 55.3%; with DU-145 prostate, 84.3%; with K-562 leukemia, 24.1%. For the same molecule, the growth in the test with MALME-3M melanoma was -57.5% (active); in the test with MDA-MB-231 breast, 79.1%; with RXF 393 renal, 53.6%; in the test on SF-268 CNS it was 98%; in the test with SF-295 CNS it was 82.3%; in the test on SF-539 CNS, 68.8%. For the same molecule, the growth is -58% (active) in the test with UACC-257 melanoma and -69.4% (active) with M14 melanoma.

Turning to `CN(Cc1cnc2nc(N)nc(N)c2n1)c1c(Cl)cc(C(=O)NC(CCC(=O)O)C(=O)O)cc1Cl` (stereo not given), the growth is 25.8% in the test on NCI-H23 lung; 67.5% with NCI-H226 lung; 31.2% in the test on NCI-H322M lung; 23.8% with HOP-62 NSCLC; 20.2% with NCI-H460 lung; 15.4% with HOP-92 NSCLC. Further, the growth in the test on NCI-H522 lung was 24.5%; in the test with A549/ATCC NSCLC it was 15.6%; in the test on 786-0 renal, 12.7%; in the test on COLO 205 colon it was 53%; in the test with DU-145 prostate, 23.8%; in the test on K-562 leukemia, 21.6%. The growth was 68.5% with MALME-3M melanoma; 68% with MDA-MB-231 breast; 30.9% in the test on RXF 393 renal; 28.4% with SF-268 CNS; 2.98% (active) with SF-295 CNS; 21.4% in the test with SF-539 CNS. In addition, the growth is 33.8% in the test on UACC-257 melanoma and 21.3% in the test on M14 melanoma.

In the case of `O=C1/C(=C/c2ccc(C(F)(F)F)cc2)COc2ccc(O)c(O)c21`, the growth was 38% with NCI-H23 lung; 81.1% in the test with NCI-H226 lung; 50.2% in the test with NCI-H322M lung; -36.7% (active) in the test with HOP-62 NSCLC; 25.8% in the test with NCI-H460 lung; -13.7% (active) with HOP-92 NSCLC. Also, the growth was -50.3% (active) with NCI-H522 lung; 54.2% with A549/ATCC NSCLC; -78.6% (active) in the test on 786-0 renal; 12.3% in the test on COLO 205 colon; 16.1% in the test on DU-145 prostate; 3.76% (active) in the test on K-562 leukemia. Further, the growth was 23.6% in the test with MALME-3M melanoma; -10% (active) in the test with MDA-MB-231 breast; 24.5% in the test on RXF 393 renal; -0.987% (active) with SF-268 CNS; 85.8% in the test with SF-295 CNS; -83.9% (active) in the test on SF-539 CNS. For the same molecule, the growth in the test on UACC-257 melanoma is 25.3%; with M14 melanoma, 42.3%.
